This note sets out measurements from PubChem BioAssay (NCI).

About 79,000 compounds went through this panel and 15% of them were active in at least one assay; those are over-represented in the sample as a whole. Values without a mark were called inactive. Activity calls are given as the source filed them. Cut-off read from the data, not from the text of the source: active = growth inhibition above about 70%; inactive = the rest.

Test [1] in a line: NCI Yeast Anticancer Drug Screen. Data for the rad50 strain (AID 155).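 Note: 0% = growth of vehicle-only cultures of the same strain.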 Conditions: S. cerevisiae rad50 strain growth inhibition; at 50.0 µM; stronger effect = higher value. Summed up:
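Vehicle-treated cultures provide the reference for the growth inhibition reported for compound-exposed, repair-deficient yeast.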

A short description of test [2]: NCI Yeast Anticancer Drug Screen. Data for the mec2-1 strain (AID 157). Conditions: S. cerevisiae mec2-1 strain, at 50.0 µM, stronger effect = higher value. Summed up:
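Yeast mec2-1 mutant treated with compound. Readout: growth inhibition vs vehicle controls.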

A short description of test [3]: NCI Yeast Anticancer Drug Screen. Data for the sgs1 mgt1 strain (AID 161).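 Note: 0% = growth of cultures given vehicle only.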 To be noted: S. cerevisiae sgs1 mgt1 strain, at 50.0 µM, stronger effect = higher value. Put shortly:
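Genetically altered yeast, compound exposure, growth inhibition relative to vehicle.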

Test [4] can be described thus: NCI Yeast Anticancer Drug Screen. Data for the cln2 rad14 strain (AID 165).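 Note: 0% = growth equal to vehicle treated cultures.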 Conditions: S. cerevisiae cln2 rad14 strain, at 50.0 µM, stronger effect = higher value. Summed up:
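cln2 rad14 yeast strain; compound exposure; growth inhibition read vs vehicle controls.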

The nature of test [5]: NCI Yeast Anticancer Drug Screen. Data for the bub3 strain (AID 167). Conditions: S. cerevisiae bub3 mutant strain, at 50.0 µM, stronger effect = higher value. Put shortly: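 Mutant yeast screening strain plus compound; vehicle-treated cultures serve as the 0% inhibition reference.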
A short description of test [6]: NCI Yeast Anticancer Drug Screen. Data for the mlh1 rad18 strain (AID 175). Conditions: S. cerevisiae mlh1 rad18 strain growth inhibition; at 50.0 µM; stronger effect = higher value. Put shortly: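 Yeast w/ defined DNA-repair lesions; compound exposure; growth vs vehicle controls → % inhibition.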

For the compound `CC(=O)NC(C=O)C(O)C(O)C(O)CO` (stereo unspecified), the growth inhibition in test [1] was -29.4%; in test [2] it was -24.8%; in test [3], -11.1%; in test [4] it was -16.2%; in test [5], -7%; in test [6], 2.25%.

Consider `CC(=O)Nc1cc2c(cc1Cl)-c1ccc(Br)cc1C2`, for which the growth inhibition in test [1] was 6.35%; in test [2], -12.8%; in test [3] it was -2.25%; in test [4], -23.4%; in test [5] it was 0.85%; in test [6], -19.7%.

As to `CC(C)(C)C(=O)Nc1ccc(NS(=O)(=O)c2ccccc2)cc1`, the growth inhibition is 6.85% in test [1]; -4.3% in test [2]; 2.85% in test [3]; 1.8% in test [4]; 2.9% in test [5]; -21.1% in test [6].

With `O=c1cc(O)cc(CO)o1`, the growth inhibition in test [1] is -7.65%; in test [2], 5.7%; in test [3] it was -9.8%; in test [4] it was 1.2%; in test [5], -21.2%; in test [6], -2.05%.

Turning to `COc1cc2c(cc1C)C(C)(C)CCC2(C)C`, the growth inhibition is 7.8% in test [1]; -0.45% in test [2]; -3.1% in test [3]; -45.1% in test [4]; 20.6% in test [5]; 4.15% in test [6].

For the compound `CC(C)CCc1c(Cl)nc(Cl)nc1Cl`, the growth inhibition in test [1] was 32.2%; in test [2] it was 38.6%; in test [3] it was 33.6%; in test [4] it was 10.1%; in test [5], 43.9%; in test [6] it was 16.9%.

In the case of `COC(=O)c1c(O)c(C#N)c2[nH]c3ccccc3n2c1=O`, the growth inhibition in test [1] is -22.6%; in test [2], -16.6%; in test [3] it was -10.6%; in test [4], 7.85%; in test [5], -4.4%; in test [6], -18.4%.

As for `Cc1ccc(S(=O)(=O)Oc2c(Br)cc(-c3ccccc3)cc2Br)cc1`, the growth inhibition is 27.9% in test [1]; 3.4% in test [2]; 13.5% in test [3]; 6.65% in test [4]; -12.4% in test [5]; 18.6% in test [6].

As for `CCSC(COC(C)=O)(SCC)C(OC(C)=O)C(OC(C)=O)C(COC(C)=O)OC(C)=O` (stereo unspecified), the growth inhibition was 10.9% in test [1]; 6.55% in test [2]; -9% in test [3]; -6.3% in test [4]; -2.6% in test [5]; 14.4% in test [6].

As for `CCC(Cl)COP(=O)(OCC(Cl)CC)O/C(C)=C(/C)P(=O)(OCC(Cl)CC)OCC(Cl)CC` (stereo unspecified), the growth inhibition in test [1] is 32.9%; in test [2], 29.6%; in test [3], 42.4%; in test [4] it was 47.1%; in test [5], 8.6%; in test [6], 69%.

As for `CCOC(=O)c1ccc(NC(=O)Nc2cc(Cl)c(OC)cc2OC)cc1`, the growth inhibition in test [1] was 75% (active); in test [2], 90.7% (active); in test [3] it was 94% (active); in test [4], 91.8% (active); in test [5] it was 76.1% (active); in test [6], 85.8% (active).

Take `CC[P+]1(c2ccccc2)[C@@H](C)CC[C@@H]1C`: the growth inhibition was 15.1% in test [1]; 7.45% in test [2]; 12.6% in test [3]; 8.1% in test [4]; 3.75% in test [5]; 37.7% in test [6].

For `CCCC(C(C)=O)C(C)=O`, the growth inhibition is -7.8% in test [1]; -0.65% in test [2]; -4.85% in test [3]; 0.3% in test [4]; 6% in test [5]; -4.25% in test [6].

Regarding `O=C(O)Cc1nc(Cl)ccc1Cl`, the growth inhibition in test [1] is 16.1%; in test [2], -7.2%; in test [3], -0.3%; in test [4] it was -15.2%; in test [5], -1.25%; in test [6], -1.1%.

As for `C/C(=N/NC(N)=O)C1CCC(C)CC1` (stereo unspecified), the growth inhibition in test [1] was 39%; in test [2] it was 31.8%; in test [3], 21.9%; in test [4], 12.3%; in test [5], 8.2%; in test [6] it was 31%.

Consider `C[C@@H]1C[C@H](C)OC(CO)O1` (stereo partly specified) (tested in a mixture with another compound), for which the growth inhibition was 13.4% in test [1]; -1.3% in test [2]; 0.25% in test [3]; 12.2% in test [4]; -12.6% in test [5]; 19.3% in test [6].

On to `CNC(=O)CC(=O)NC`, for which the growth inhibition in test [1] is -20.4%; in test [2] it was -9.55%; in test [3] it was -16.9%; in test [4], 6.15%; in test [5] it was 8.2%; in test [6], -10.1%.

For the compound `O=C(OCCN1C(=O)c2cccc3c(Br)ccc(c23)C1=O)OCc1ccccc1`, the growth inhibition is 86.2% (active) in test [1]; 48.5% in test [2]; 60.1% in test [3]; 49.4% in test [4]; 61.7% in test [5]; 70.3% (active) in test [6].

As for `CCOC(=O)C(O)C(O)C(O)C(O)C(=O)OCC` (stereo unspecified), the growth inhibition in test [1] is 5.6%; in test [2] it was -8.15%; in test [3] it was 1.9%; in test [4], -2.35%; in test [5], -7.7%; in test [6], -8.75%.

For the compound `Nc1ncc2c(n1)-c1ccccc1OC2N1CCOCC1` (stereo unspecified), the growth inhibition in test [1] was 28%; in test [2], 2.15%; in test [3], -0.45%; in test [4], 2%; in test [5], -22.6%; in test [6] it was -7.8%.

As for `Nc1nc(N)c(-c2ccc(Cl)c(Cl)c2)c(COc2cccc3ccccc23)n1`, the growth inhibition in test [1] is 98.7% (active); in test [2] it was 99% (active); in test [3], 99.2% (active); in test [4] it was 96.5% (active); in test [5], 98.1% (active); in test [6], 98.7% (active).
